Calls of active or inactive are those of the source.
Experiments:
Albumin (Bos taurus) = Albumin (Bos taurus) (UniProt P02769); assay: bovine serum albumin binders on microarray, profiling panel, artefact control for SMM control protein annotation, biochemical, small-molecule microarray, Alexa647 label, 635/667 nm fluorescence (AID 1118); conditions: BSA-A647 binding, fluorescence 635 nm, higher = more signal;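 also: score merges 667 nm emission intensity and signal-to-noise per printed compound spot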
Sequence of Albumin (Bos taurus) (P02769 whole entry, looked up): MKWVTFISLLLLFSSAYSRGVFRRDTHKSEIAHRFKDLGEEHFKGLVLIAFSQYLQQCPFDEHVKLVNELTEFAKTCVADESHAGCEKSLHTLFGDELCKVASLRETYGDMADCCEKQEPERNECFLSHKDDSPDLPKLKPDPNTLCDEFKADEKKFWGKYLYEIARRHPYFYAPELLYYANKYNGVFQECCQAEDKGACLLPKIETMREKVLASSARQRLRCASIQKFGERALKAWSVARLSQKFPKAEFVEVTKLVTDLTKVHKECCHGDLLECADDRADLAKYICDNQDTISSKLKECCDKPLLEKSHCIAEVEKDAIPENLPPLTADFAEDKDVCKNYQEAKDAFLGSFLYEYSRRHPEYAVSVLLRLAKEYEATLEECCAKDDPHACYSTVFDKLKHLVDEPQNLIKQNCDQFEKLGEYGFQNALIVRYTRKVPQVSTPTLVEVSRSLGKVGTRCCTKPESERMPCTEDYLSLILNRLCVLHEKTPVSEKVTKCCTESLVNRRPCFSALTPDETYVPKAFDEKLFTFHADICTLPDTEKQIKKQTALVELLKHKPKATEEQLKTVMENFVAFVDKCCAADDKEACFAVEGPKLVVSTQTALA

[1] = small-molecule microarray binders of probe aXIP, primary screen, biochemical, NeuroSMM set, 635/667 nm fluorescence (AID 1119); conditions: higher = more signal, called active from +8 up or from −8 down;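 also: probe is the protein aXip251-270 applied at 1 µg/mL to compound-printed slides; binding of probe to printed compounds measured as 667 nm fluorescence plus signal to noise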
[2] = small-molecule binders of probe aNOTCH3, primary screen, biochemical, small-molecule microarray, 635/667 nm fluorescence (AID 1120); conditions: higher = more signal;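 also: probe is a biotin-tagged antibody raised against NOTCH3 rather than NOTCH3 protein; score merges spot fluorescence near 667 nm with spot signal to noise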
[3] = small-molecule binders of probe aNOTCH2, primary screen, biochemical, small-molecule microarray, 635/667 nm fluorescence (AID 1121); conditions: higher = more signal;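 also: score merges feature fluorescence read at 667 nm with its signal to noise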
[4] = target: Carbonic anhydrase 2 (Homo sapiens) (UniProt P00918); assay: CAII small-molecule binders, profiling panel, biochemical, small-molecule microarray, Alexa647-labelled CAII (AID 1122); conditions: CAII-A647 binding fluorescence, higher = more signal
[5] = COS7 lysate on small-molecule microarray, probe aHis, 635 nm (AID 1123); conditions: COS7 cell lysate, fluorescence, higher = more signal;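 also: z-score combines 667nm fluorescence intensity with signal-to-noise per printed compound spot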
[6] = compound binding in COS7 lysate, probe aLAP1, primary screen, cell lysate, small-molecule microarray (AID 1124); conditions: probe aLAP1, fluorescence, higher = more signal;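 also: lysate comes from COS7 cells expressing LAP1 and is applied at 0.3 µg/mL; score merges spot fluorescence near 667 nm with signal-to-noise over triplicate slides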
Sam68 (KHDRBS1) = assay: Sam68 small-molecule binders, primary screen, biochemical, small-molecule microarray, 635 nm fluorescence (AID 1125); conditions: small-molecule microarray binding, higher = more signal;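 also: score merges 667 nm channel intensity with signal to noise over triplicate slides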
[7] = system: Chordin-like protein 2 (CHRDL2); assay: CHRDL2 small-molecule binders, primary screen, biochemical, small-molecule microarray, 635 nm fluorescence (AID 1126); conditions: small-molecule microarray binding, fluorescence 635 nm; higher = more signal;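 also: printed compound slides probed with Chrdl2 protein at 4 µg/mL for 1 h at 4 C; score merges 667 nm emission intensity with signal to noise over three replicate slides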
[8] = target: Concanavalin-A (Canavalia ensiformis) (UniProt P02866); assay: ConA small-molecule binders, primary screen, artefact control for SMM control protein annotation, biochemical, small-molecule microarray, Alexa647 label, 635 nm (AID 1127); conditions: ConA-A647 binding fluorescence, higher = more signal;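 also: z combines 667 nm emission intensity with signal-to-noise across three replicate slides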
Sequence of Concanavalin-A (Canavalia ensiformis) (P02866 whole entry, looked up): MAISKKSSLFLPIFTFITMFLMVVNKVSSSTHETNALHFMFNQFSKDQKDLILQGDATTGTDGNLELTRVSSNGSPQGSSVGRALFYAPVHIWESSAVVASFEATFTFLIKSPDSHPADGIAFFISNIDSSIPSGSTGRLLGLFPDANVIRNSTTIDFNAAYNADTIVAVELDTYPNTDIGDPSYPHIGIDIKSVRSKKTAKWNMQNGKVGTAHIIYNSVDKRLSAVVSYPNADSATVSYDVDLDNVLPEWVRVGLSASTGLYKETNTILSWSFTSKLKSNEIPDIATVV

[9] = anti-His antibody binders, primary screen, artefact control for SMM control protein annotation, biochemical, small-molecule microarray, 635 nm fluorescence (AID 1128); conditions: anti-His Alexa647 antibody binding, higher = more signal;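 also: score merges feature fluorescence with signal-to-noise for each printed compound spot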
[10] = system: Human papillomavirus type 1a E7 protein (residues 1-88); assay: HPV1a E7 small-molecule binders, primary screen, biochemical, small-molecule microarray, residues 1-88, 635 nm (AID 1129); conditions: small-molecule microarray binding, fluorescence 635 nm; higher = more signal
[11] = target: Focal adhesion kinase 1 (Homo sapiens) (UniProt Q05397); assay: small-molecule microarray binders of FAK, primary screen, biochemical, 635/667 nm fluorescence, BSA, DTT (AID 1130); conditions: PTK2 binding, 635 nm fluorescence, higher = more signal;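 also: composite of spot emission at 667 nm and signal to noise over triplicate slides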
Sequence of Focal adhesion kinase 1 (Homo sapiens) (Q05397 whole entry, looked up): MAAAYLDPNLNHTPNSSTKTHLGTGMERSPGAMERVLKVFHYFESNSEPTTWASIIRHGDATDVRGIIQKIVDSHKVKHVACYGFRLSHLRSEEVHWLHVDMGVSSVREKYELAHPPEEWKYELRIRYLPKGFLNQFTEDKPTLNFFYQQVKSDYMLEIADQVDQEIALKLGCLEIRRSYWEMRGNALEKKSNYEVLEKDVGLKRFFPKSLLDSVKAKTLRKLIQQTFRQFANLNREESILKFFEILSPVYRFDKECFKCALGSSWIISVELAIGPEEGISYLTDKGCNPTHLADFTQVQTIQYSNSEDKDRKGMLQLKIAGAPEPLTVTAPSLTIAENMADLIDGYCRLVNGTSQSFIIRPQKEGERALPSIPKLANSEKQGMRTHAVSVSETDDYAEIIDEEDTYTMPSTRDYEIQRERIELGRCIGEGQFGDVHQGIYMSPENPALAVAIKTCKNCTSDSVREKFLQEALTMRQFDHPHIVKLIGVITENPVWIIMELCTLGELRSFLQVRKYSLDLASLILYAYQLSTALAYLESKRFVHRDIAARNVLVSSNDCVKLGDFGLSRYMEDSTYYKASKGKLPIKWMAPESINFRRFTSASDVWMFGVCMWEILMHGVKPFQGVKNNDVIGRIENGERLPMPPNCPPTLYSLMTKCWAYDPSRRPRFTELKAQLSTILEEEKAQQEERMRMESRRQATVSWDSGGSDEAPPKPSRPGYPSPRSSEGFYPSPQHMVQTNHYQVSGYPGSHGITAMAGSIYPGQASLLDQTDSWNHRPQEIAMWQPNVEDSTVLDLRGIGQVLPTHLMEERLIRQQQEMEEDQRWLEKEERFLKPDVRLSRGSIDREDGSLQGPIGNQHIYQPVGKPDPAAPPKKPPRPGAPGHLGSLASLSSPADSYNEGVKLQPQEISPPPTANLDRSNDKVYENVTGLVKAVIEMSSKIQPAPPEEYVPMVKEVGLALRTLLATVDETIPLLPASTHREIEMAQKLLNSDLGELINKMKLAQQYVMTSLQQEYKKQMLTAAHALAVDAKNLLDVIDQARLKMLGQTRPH

[12] = system: Fibrinogen (Alexa647-labelled); assay: fibrinogen binders on compound microarrays, profiling panel, artefact control for SMM control-protein annotation, biochemical, small-molecule microarray, 635/667 nm fluorescence (AID 1131); conditions: fibrinogen-A647 binding fluorescence, higher = more signal;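 also: z-score merges 667 nm fluorescence with per-spot signal-to-noise over triplicate slides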
[13] = target: Follistatin (Homo sapiens) (UniProt P19883); assay: follistatin binders on small-molecule microarrays, primary screen, biochemical, small-molecule microarray, 635/667 nm fluorescence (AID 1132); conditions: FST binding, 635 nm fluorescence, higher = more signal
Sequence of Follistatin (Homo sapiens) (P19883 whole entry, looked up): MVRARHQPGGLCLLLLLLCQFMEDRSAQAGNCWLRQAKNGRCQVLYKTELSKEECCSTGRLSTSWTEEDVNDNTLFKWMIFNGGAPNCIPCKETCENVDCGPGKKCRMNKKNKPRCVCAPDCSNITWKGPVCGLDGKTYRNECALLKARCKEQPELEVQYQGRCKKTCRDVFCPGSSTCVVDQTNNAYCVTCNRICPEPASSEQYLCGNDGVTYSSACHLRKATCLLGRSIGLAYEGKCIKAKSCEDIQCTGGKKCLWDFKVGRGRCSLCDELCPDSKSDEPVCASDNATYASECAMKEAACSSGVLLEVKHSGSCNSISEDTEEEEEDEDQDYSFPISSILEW

[14] = target: Fibroblast growth factor 2 (Homo sapiens) (UniProt P09038); assay: FGF2 binders on small-molecule microarrays, primary screen, biochemical, small-molecule microarray, 635/667 nm fluorescence (AID 1133); conditions: small-molecule microarray binding, FGF2, fluorescence 635/667; higher = more signal
Sequence of Fibroblast growth factor 2 (Homo sapiens) (P09038 whole entry, looked up): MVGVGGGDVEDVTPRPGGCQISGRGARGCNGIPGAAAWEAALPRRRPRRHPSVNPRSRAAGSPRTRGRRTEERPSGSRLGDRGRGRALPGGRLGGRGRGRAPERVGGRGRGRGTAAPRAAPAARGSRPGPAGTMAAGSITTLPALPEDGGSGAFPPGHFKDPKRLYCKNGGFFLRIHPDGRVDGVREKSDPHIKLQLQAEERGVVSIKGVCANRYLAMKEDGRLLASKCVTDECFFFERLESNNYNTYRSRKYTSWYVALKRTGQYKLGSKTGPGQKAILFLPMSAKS

[15] = mitochondrial membrane potential change in A549 cells, profiling panel, cell-based, JC-1 fluorescence, basal, 24 h, 100 nL (AID 1138); conditions: higher = more signal;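 also: A549 lung adenocarcinoma cells under basal conditions with no added stimulus; test concentration not given here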
Lefty1 = Lefty1 binders on small-molecule microarrays, primary screen, biochemical, small-molecule microarray, 635/667 nm fluorescence (AID 1139); conditions: small-molecule microarray binding, fluorescence 635/667; higher = more signal
[16] = system: wheat germ agglutinin (Triticum aestivum), Alexa647-labelled; assay: wheat germ agglutinin binders on compound microarrays, profiling panel, artefact control for SMM control-protein annotation, biochemical, small-molecule microarray, 635/667 nm fluorescence (AID 1140); conditions: WGA-A647 binding, 635 nm fluorescence, higher = more signal;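 also: score merges 667 nm feature emission with signal to noise over triplicate slides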
[17] = target: Luciferin 4-monooxygenase (Photinus pyralis) (UniProt P08659); assay: firefly luciferase enzyme inhibitors, primary screen, biochemical, luminescence, purified enzyme, 2006 set (AID 1141); conditions: SteadyGlo luminescence, 30 min, higher = more signal, called active from +8 up or from −8 down;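 also: cell-free assay with purified firefly luciferase at 100 ng per well in PBS; test concentration not given here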
Sequence of Luciferin 4-monooxygenase (Photinus pyralis) (P08659 whole entry, looked up): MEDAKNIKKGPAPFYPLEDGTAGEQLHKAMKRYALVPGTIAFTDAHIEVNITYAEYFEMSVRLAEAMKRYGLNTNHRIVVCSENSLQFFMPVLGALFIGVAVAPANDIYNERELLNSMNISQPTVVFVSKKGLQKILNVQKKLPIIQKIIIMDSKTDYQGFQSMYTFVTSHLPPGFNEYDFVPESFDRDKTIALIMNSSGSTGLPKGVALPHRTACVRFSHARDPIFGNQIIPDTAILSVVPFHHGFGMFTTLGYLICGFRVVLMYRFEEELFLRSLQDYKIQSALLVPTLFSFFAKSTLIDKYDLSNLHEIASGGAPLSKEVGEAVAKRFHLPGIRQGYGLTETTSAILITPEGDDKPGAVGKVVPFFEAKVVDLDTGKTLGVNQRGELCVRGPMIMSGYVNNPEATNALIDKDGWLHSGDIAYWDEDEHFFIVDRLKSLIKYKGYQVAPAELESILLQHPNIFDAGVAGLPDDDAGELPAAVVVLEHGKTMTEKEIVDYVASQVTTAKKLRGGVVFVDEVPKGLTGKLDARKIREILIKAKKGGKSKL

SMILES | composite z-score (Albumin (Bos taurus)) | composite Z-score [1] | composite z-score [2] | composite z-score [3] | composite z-score [4] | composite z-score [5] | composite z-score [6] | composite z-score (Sam68 (KHDRBS1)) | composite z-score [7] | composite z-score [8] | composite z-score [9] | composite z-score [10] | composite z-score [11] | composite z-score [12] | composite z-score [13] | composite z-score [14] | z-score [15] | composite z-score (Lefty1) | composite z-score [16] | z-score [17]
CC1=C([C@H](O)CCc2ccccc2)[C@H](CO)n2c(=O)n(-c3ccccc3)c(=O)n2C1 | -0.348 | 0.51 (inactive) | -0.187 | -0.199 | -0.3 | -0.35 | -0.603 | -0.308 | 0.443 | -0.0316 | -0.56 | -0.37 | -0.168 | -0.178 | 0.155 | 0.302 | 1.18 | 0.27 | -0.137 | -0.728 (inactive)
COCCOC(=O)N1C(=O)[C@@]2(c3cc(C#CCC(C(=O)OC)C(=O)OC)ccc31)[C@H](c1ccc(O)cc1)N1[C@H](c3ccccc3)[C@H](c3ccccc3)OC(=O)[C@H]1[C@@H]2C(=O)Nc1nc2ccccc2s1 | 0.703 | 0.179 (inactive) | 0.146 | -0.126 | 0.342 | 1.17 | 0.447 | 1.3 | 0.627 | 1.15 | 1.15 | 1.21 | 2.02 | 0.954 | 1.42 | 1.54 | -2.1 | 1.44 | 0.968 | -0.344 (inactive)
COc1ccc(C(=O)Nc2cccc(CN3C(=O)[C@]4(O[C@H](CC(=O)N5Cc6ccccc6C[C@H]5CO)[C@@H]([Si](C)(C)c5ccc(OC)cc5)[C@@H]4C)c4ccccc43)c2)cc1 | -0.513 | -0.222 (inactive) | 0.0243 | -0.154 | 0.288 | 0.458 | 0.557 | 1.29 | 1.38 | 0.858 | 1.17 | 0.481 | 0.343 | 0.368 | 1.39 | 1.7 | -0.806 | 1.59 | -0.0276 | 0.429 (inactive)
CC(C)NC(=O)[C@@H]1c2ccccc2C(=O)N(Cc2ccccc2C(F)(F)F)[C@H]1c1ccc(CO)cc1 | -0.273 | -0.483 (inactive) | -0.0144 | -0.0901 | 0.726 | 0.725 | 0.647 | -0.0631 | -0.585 | -0.329 | -0.403 | -0.358 | -0.156 | -0.55 | 0.471 | 0.232 | -0.18 | -1.5 | 0.145 | 0.681 (inactive)
COc1ccc(C(O)C2C=CC3C(=O)N(c4ccccc4)C(=O)C3N2Nc2ccc([N+](=O)[O-])cc2)c2ccccc12 (stereo not given) | 0.941 | 0.372 (inactive) | 0.155 | 0.0702 | 0.575 | 2.5 | 1.44 | 1.3 | 0.308 | 1.22 | 0.57 | 1.25 | 0.846 | 1 | 0.91 | 0.54 | -1.56 | 0.0679 | 1.21 | 1.19 (inactive)
O=C1C2C=CC(C(O)c3ccc([N+](=O)[O-])cc3)N(Nc3ccccc3F)C2C(=O)N1c1ccccc1 (stereo not given) | 1.04 | 0.0431 (inactive) | -0.124 | 0.0323 | 0.703 | -0.309 | 1.06 | 0.808 | -0.445 | 0.886 | 1.68 | 1.19 | -0.119 | 0.717 | 0.232 | -0.218 | -0.675 | -0.46 | 1.36 | 0.739 (inactive)
CC(C)=CCCC(C)=CC(O)C1C=CC2C(=O)NC(=O)C2N1Nc1ccc(Cl)cc1Cl (stereo not given) | 0.909 | -0.0883 (inactive) | 0.0952 | -0.0464 | 0.596 | 1.49 | 1.36 | 0.623 | 0.307 | 0.623 | 0.0944 | 1.19 | 1.15 | 0.44 | 1.29 | -0.935 | -0.974 | 0.0724 | 0.863 | -0.889 (inactive)
CN(C)CCCC[C@@H]1NC(=O)[C@@H]2C[C@H](C(=O)NCCCCCCNC(=O)CS)[C@H](c3ccc(O)cc3)N2C1=O | -0.868 | 0.0804 (inactive) | -0.0682 | -0.112 | 0.538 | 1.06 | 0.338 | 0.952 | 1.15 | 1.08 | 2.26 | 0.91 | 0.335 | 0.767 | 1.31 | 1.87 | -0.15 | 1.38 | -0.204 | -0.25 (inactive)
CN1C(=O)C2C(C1=O)C1C=C(c3ccc(CO)cc3)C2C(C2CC2)N1C (stereo not given) | 0.876 | 0.111 (inactive) | -0.0947 | -0.0859 | 0.431 | -0.415 | -0.0324 | 0.164 | 0.0323 | 0.0875 | 0.958 | -0.164 | -0.324 | -0.578 | -0.17 | -0.124 | -0.808 | -0.617 | -0.0515 | 0.279 (inactive)
COc1ccc([Si](C)(C)[C@H]2[C@H](CC(=O)N3Cc4ccccc4C[C@H]3CO)O[C@@]3(C(=O)N(C)c4c(Br)cc(C)cc43)[C@@H]2C)cc1 | 0.238 | 0.298 (inactive) | 0.0643 | -0.164 | 0.0971 | 0.787 | 0.152 | 1.1 | 0.7 | 1.06 | 0.533 | 0.777 | 0.172 | 0.636 | 1.34 | 1.24 | -0.224 | 1.58 | 0.655 | -0.0165 (inactive)
COc1cc(CO)cc(I)c1O[C@H]1C=C(C(=O)NCCO)C[C@@H](NC2CCCCCC2)[C@@H]1O | 0.441 | -0.228 (inactive) | 0.106 | -0.161 | 0.579 | -0.103 | 0.993 | 1.33 | 0.714 | 0.747 | 0.34 | 1.14 | -0.433 | 0.794 | 0.931 | 1.01 | 1.88 | 1.37 | 0.246 | 4.69 (inactive)
